Experimental data reported in PubChem BioAssay (EPA / NIEHS).
Records with an inconclusive call do not appear. Calls of active or inactive are those of the source. Rule for the calls: active = hit-call score of the fitted dose curve at least 0.9, where 1 is the maximum; inconclusive = response in the unintended direction; inactive = score below 0.9.

Test system: not listed separately
Test: Tanguay_ZF_120hpf_ActivityScore_legacy: (Legacy) Oregon State University Tanguay Lab 120 Hour Post-fertilization zebrafish Assay Score for Activity (AID 2283742);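 for AC50: dechorionated Tropical 5D wild-type zebrafish embryos held singly per well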
Method in brief: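 Binary scoring of mortality and morphology by brightfield at 24 and 120 hpf, summarised into one activity score from 18 components relative to DMSO. Wild-type Tropical 5D zebrafish, chorion removed at 4 hpf, static exposure 6–120 hpf, 28 °C.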

Compound | outcome | AC50
CCCCCCCCCCCCCCC | inactive | 
CS(=O)(=O)c1ccc([C@@H](CC2CCCC2)C(=O)Nc2cnccn2)cc1Cl | inactive | 
N=C(N)c1ccc(OCCCCCOc2ccc(C(=N)N)cc2)cc1 | inactive | 
CCCCCCCCCCCCOS(=O)(=O)O |  | 11 µM (active)
CCC(C)c1ccccc1O (configuration not stated) | inactive | 
CC(=O)Nc1ccc(O)cc1 | inactive | 
CCCCC=O | inactive | 

Target: Luciferin 4-monooxygenase (Photinus pyralis) (UniProt P08659)
Test: CCTE_Simmons_QuantiLum_inhib_2: CCTE's Firefly Luciferase Inhibition Assay, Simmons Lab (AID 2283767);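 for AC50: potency for inhibitors that lower luciferase luminescence relative to DMSO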
Method in brief: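 Eight-point titrations of each chemical, 5 nM–87.5 uM final in 0.5% DMSO, were run in three biological replicates against recombinant luciferase for 30 min at 37C. Bioluminescence signal loss, read on reagent injection, gave the inhibition endpoint.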

Sequence of Luciferin 4-monooxygenase (Photinus pyralis) (P08659 whole entry, looked up): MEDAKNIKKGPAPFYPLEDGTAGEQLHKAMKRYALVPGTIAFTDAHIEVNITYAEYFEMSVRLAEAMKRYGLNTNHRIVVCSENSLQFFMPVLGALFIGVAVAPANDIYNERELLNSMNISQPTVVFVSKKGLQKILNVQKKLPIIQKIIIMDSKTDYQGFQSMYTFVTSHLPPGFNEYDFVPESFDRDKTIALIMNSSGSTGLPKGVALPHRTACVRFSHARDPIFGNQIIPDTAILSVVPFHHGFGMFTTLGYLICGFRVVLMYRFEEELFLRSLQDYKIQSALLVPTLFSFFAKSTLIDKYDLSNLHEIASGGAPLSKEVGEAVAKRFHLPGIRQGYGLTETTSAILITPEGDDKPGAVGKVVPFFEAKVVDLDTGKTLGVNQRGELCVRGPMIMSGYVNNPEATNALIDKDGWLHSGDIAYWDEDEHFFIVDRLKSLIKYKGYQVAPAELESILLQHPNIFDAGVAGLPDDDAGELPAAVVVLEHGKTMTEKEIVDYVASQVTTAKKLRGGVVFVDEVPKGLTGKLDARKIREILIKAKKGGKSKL

Compound | outcome | AC50
CCc1cccc(CC)c1N(COC)C(=O)CS(=O)(=O)O | inactive | 
CCCCCCCCCCCCOC(=O)c1cc(O)c(O)c(O)c1 | inactive | 
Cc1cc(Cc2cc(C)cc(C(C)(C)C)c2O)c(O)c(C(C)(C)C)c1 | inactive | 
O=C1OC2(c3ccccc31)c1cc(I)c(O)c(I)c1Oc1c2cc(I)c(O)c1I |  | 6.41 µM (active)
Cc1cc(C(=C2C=CC(=Nc3ccc(S(=O)(=O)O)cc3)C=C2)c2ccc(Nc3ccc(S(=O)(=O)O)cc3)cc2)cc(S(=O)(=O)O)c1N |  | 42.8 µM (active)
CCCCCCCCCCCC | inactive | 
CCCCCCc1ccc(N)cc1 |  | 77.1 µM (active)
Cc1cc(C(C)(C)C)c(O)c(C(C)(C)C)c1 | inactive | 

Test system: not listed separately
Test: ACEA_AR_agonist_AUC_viability: ACEA Biosciences xCELLigence Real-Time Cell Analysis on Androgen Receptor Agonism for Viability (AID 2283775);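 for AC50: viability read 80 hours after compound addition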
Method in brief: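 Viability endpoint from xCELLigence impedance in 22Rv1 prostate cells at 80 h. Eight-point series, 100 uM maximum final.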

Compound | outcome | AC50
NS(=O)(=O)O | inactive | 
CC(O)COc1ccccc1 (configuration not stated) | inactive | 
CCc1ccccc1O | inactive | 
CC(C)c1c(C(=O)Nc2ccccc2)c(-c2ccccc2)c(-c2ccc(F)cc2)n1CC[C@@H](O)C[C@@H](O)CC(=O)O |  | 4.23 µM (active)
NCc1cccc(CN)c1 | inactive | 
CCCCCCCCCCCCOC(=O)c1cc(O)c(O)c(O)c1 |  | 7.6 µM (active)
Cc1ccc(S(=O)(=O)O)cc1 | inactive | 
CCC(C)c1ccccc1O (configuration not stated) | inactive | 
Cc1cc(Cc2cc(C)cc(C(C)(C)C)c2O)c(O)c(C(C)(C)C)c1 | inactive | 
CC(=O)Nc1ccc(O)cc1 | inactive | 
CCCCCCCCCCCC(=O)O | inactive | 
Cc1cc(C(=C2C=CC(=Nc3ccc(S(=O)(=O)O)cc3)C=C2)c2ccc(Nc3ccc(S(=O)(=O)O)cc3)cc2)cc(S(=O)(=O)O)c1N | inactive | 
c1cnc2c(c1)ccc1cccnc12 |  | 3.4 µM (active)
CCCCc1ccc2ccccc2c1S(=O)(=O)O |  | 3.3 µM (active)
CC(C)[C@@H]1CC[C@@H](C)C[C@H]1O | inactive | 
CCCCCCCCCCCC | inactive | 
NC(=NCCCCCCN=C(N)/N=C(\N)Nc1ccc(Cl)cc1)/N=C(\N)Nc1ccc(Cl)cc1 |  | 10.5 µM (active)
NCCN | inactive | 
Cc1ccc(C)c(S(=O)(=O)O)c1 | inactive | 
CCCCCCc1ccc(N)cc1 | inactive | 
CCCCC=O | inactive | 
Cc1cc(C(C)(C)C)c(O)c(C(C)(C)C)c1 | inactive | 
